Assay results reported in PubChem BioAssay (NCATS).
Results filed as inconclusive are left out. Calls of active or inactive are those of the source. Calls come from the whole dose curve; as a rule, active = well fitted cell-killing curve with a large enough effect; inconclusive = small, poorly fitted or top-dose-only effect, or effect the other way; inactive = no such curve, though single readings can be large or run the other way.

Test: Quantitative highthroughput screen to assess conditional lethalithy of SEM cells grown in RPMI1640 with unreated serum (RPMI+s) (AID 1963883); note: nearly all actives have a fitted effect of over 35% in size
Details: SEM B-ALL cells, CellTiter-Glo viability, 48 h; series mostly up to 45.8 µM; viability: at the top concentration
From the text: Assay Provider: Jason Cantor Ph.D.
Department of Biochemistry
University of Wisconsin-Madison, Madison, WI, USA
Chemical screening studies have identified drug sensitivities across hundreds of cancer cell lines but most putative therapeutics fail to translate. Discovery and development of drug candidates in models that more accurately reflect nutrient levels in human blood is a major challenge. Here we performed high-throughput screens in conventional versus Human Plasma-Like Medium (HPLM) to identify compounds that were "missed" when screening using the artificial culture condition. Sets of conditional anticancer compounds spanned phases of clinical development and included non-oncology drugs were assessed. […] We also traced conditional phenotypes for several chemotherapeutics to availability of HPLM-specific metabolites and confirmed others for compounds whose reported targets are encoded by nonessential genes. Our findings establish generalizable strategies for exploiting conditional lethality in HPLM to reveal therapeutic candidates and mechanisms of action in cancer cells.
Described herein are the results of each viability screens against three cell lines: NOMO1 (an acute myeloid leukemia cell line); P12-Ichikawa (a T-cell acute lymphoblastic leukemia); and SEM (a B-cell ALL). Each assay was screened using 3 different cell culture media: homemade human plasma-Like medium with 10% dialyzed fetal bovine serum (HPLM+ds); RPMI1640 with 10% untreated FBS and 5mM glucose (RPMI+s); and RPMI1640 with 10% dialyzed fetal bovine serum and 5 mM glucose (RPMI+ds).
PROTOCOL TABLE (as described by Inglese J, Shamu CE and Guy RK. 2007)
SEQUENCE No. (e.g., 1, 2, 3, etc.); […] (e.g., Cells, Incubation, Reagent, etc.); VALUE and DESCRIPTION.
1; Cells; 5 uL; white, solid bottom 1536-well Greiner assay plate.
2; Compounds; 23 nL; Kalypsis pin tool (Wako USA) equipped with a 1536-well pin head to transfer to the assay plates.
3; Incubation; 48 hours; 37C incubation.
4; Reagent; 3 uL; CellTiter Glo (Promega).
5; Incubation; 5 min, room temperature
6; Detection; Luminescence, Viewlux PerkinElmer.
NOTES (numbers refer to Sequence numbers above)
1. Briefly, 5 ul of cell reagent was dispensed using a Multidrop Combi Dispenser. The NOMO1 and SEM cells were plated at 500 cells/well and the P12-Ichikawa line at 1000 cells/well.
2. After seeding the cells, 23 nL of MIPE 4.1 library compounds (in DMSO) were added to each plate using a Kalypsys 1536 Pintool dispenser. Bortezomib at final concentration of […] and DMSO were added to each plate as positive and negative controls respectively. For each screen, MIPE 4.1 compounds were added over an eleven-point concentration range […] in 3-fold dilutions.
3. Each plate was covered with a stainless steel gasketed lid to prevent evaporation and incubated for 48 hour at 37C, 95% relative humidity, and 5% CO2.
4-5. Three microliter CellTilter-GloTM luminescent substrate mix (Promega) reagent was added to the assay plate and incubated at room temperature for 5 min.
6. The luminescence signal was measured using a ViewLux (PerkinElmer) multiplate reader with a 2 second exposure time per plate. Data for each compound were normalized as percent viability such that measurements for DMSO and the empty well controls in each plate were defined as 100% and 0%, respectively.
Potency is the fitted concentration of half-maximal effect.

Structure (SMILES) | viability | Potency
O=c1cc(-c2ccc(O)c(O)c2)oc2cc(O)cc(O)c12 | 106% (inactive) | –
CC[C@H]1CN2CCc3cc(OC)c(OC)cc3[C@H]2C[C@@H]1C[C@@H]1NCCc2cc(OC)c(OC)cc21 | – | 0.235 µM (active)
Cc1onc(-c2ccccc2Cl)c1C(=O)N[C@@H]1C(=O)N2[C@@H]1SC(C)(C)[C@@H]2C(=O)O | 90.2% (inactive) | –
CCCOc1ccc2nc(NC(=O)OC)[nH]c2c1 | – | 0.0148 µM (active)
Cc1cnc(Nc2ccc(OCCN3CCCC3)cc2)nc1Nc1cccc(S(=O)(=O)NC(C)(C)C)c1 | 77.7% (inactive) | –
CC(=O)CC(c1ccccc1)c1c(O)c2ccccc2oc1=O (stereo not given) | 119% (inactive) | –
CCOC(=O)[C@H](CCc1ccccc1)N[C@@H](C)C(=O)N1CCCC1C(=O)O (stereo not given in full) | 96% (inactive) | –
COc1ccc2c3c1OC1C[C@@H](O)C=C[C@@]31CCN(C)C2 (stereo not given in full) | 102% (inactive) | –
Oc1cccc(-c2nc(N3CCOCC3)c3oc4ncccc4c3n2)c1 | – | 1.91 µM (active)
O=C(NCCO[N+](=O)[O-])c1cccnc1 | 94% (inactive) | –
C[C@H](CCC(=O)O)[C@H]1CC[C@H]2[C@@H]3[C@H](O)C[C@@H]4C[C@H](O)CC[C@]4(C)[C@@H]3CC[C@]12C | 76.9% (inactive) | –
OCc1ccc(-c2ccc(-c3ccc(CO)s3)o2)s1 | 74.1% (inactive) | –
CC(C)(C)NC(=O)[C@H]1CC[C@H]2[C@@H]3CC[C@H]4NC(=O)C=C[C@]4(C)[C@H]3CC[C@]12C | 92.2% (inactive) | –
CCC(=O)O[C@]1(C(=O)CO)CC[C@H]2[C@@H]3CCC4=CC(=O)CC[C@]4(C)[C@@H]3CC[C@@]21C | – | 0.743 µM (active)
CC(C)c1nc(CN(C)C(=O)N[C@H](C(=O)N[C@@H](Cc2ccccc2)C[C@H](O)[C@H](Cc2ccccc2)NC(=O)OCc2cncs2)C(C)C)cs1 | 102% (inactive) | –
CC1(C)OC2=C(C(=O)c3ccccc3C2=O)[C@H](NCc2ccccc2)[C@H]1O | – | 7.43 µM (active)
O=C1C(CCC(O)c2ccc(F)cc2)C(c2ccc(O)cc2)N1c1ccc(F)cc1 (stereo not given) | 99.2% (inactive) | –
C[C@]12CCC3c4ccc(O)cc4CCC3C1CCC2=O (stereo not given in full) | 99.4% (inactive) | –
C#Cc1cccc(Nc2ncnc3cc(OCCOC)c(OCCO)cc23)c1 | – | 20.9 µM (active)
CN(C)CCN(Cc1ccc(Cl)cc1)c1ccccn1 | 87.7% (inactive) | –

Structure (SMILES) | viability | Potency
CC(C)n1cnc2c(NCCc3ccc(O)cc3)nc(-c3csc4ccccc34)nc21 | – | 7.43 µM (active)
O=C(Nc1cccc2c(=O)cc(-c3nn[nH]n3)oc12)c1ccc(OCCCCc2ccccc2)cc1 | – | 9.35 µM (active)
O=C(Nc1cccc(Nc2ncc(Br)c(NCCc3cnc[nH]3)n2)c1)N1CCCC1 | – | 0.166 µM (active)
CCCCCCCCCCCC1=C(O)C(=O)C=C(O)C1=O | 103% (inactive) | –
COc1cc(F)c(C(C)C)cc1-c1ccc(C(F)(F)F)cc1CN1C(=O)O[C@H](c2cc(C(F)(F)F)cc(C(F)(F)F)c2)[C@@H]1C | 67.6% (inactive) | –
CC[C@@H]1C=C(C)C[C@H](C)C[C@H](OC)[C@H]2O[C@@](O)(C(=O)C(=O)N3CCCC[C@@H]3C(=O)O[C@H](C(C)=C[C@@H]3CC[C@H](Cl)[C@H](OC)C3)[C@H](C)[C@@H](O)CC1=O)[C@H](C)C[C@H]2OC | 80.7% (inactive) | –
CC(NCc1ccc2c(c1)nc(NC(=O)c1ccc(-c3cn[nH]c3)s1)n2CC(C)(C)O)C(C)(C)C (stereo not given) | – | 0.0418 µM (active)
Cc1ccc(N(CC2=NCCN2)c2cccc(O)c2)cc1 | 81% (inactive) | –
CN1CCN(c2ccc(C(=O)Nc3n[nH]c4ccc(Cc5cc(F)cc(F)c5)cc34)c(NC3CCOCC3)c2)CC1 | – | 5.24 µM (active)
CCN(CC)CCOc1ccc(Cc2ccccc2)cc1 | – | 4.18 µM (active)
COc1cc(O)c2c(c1)C(=O)c1cc(C)cc(O)c1C2=O | – | 4.07 µM (active)
CC1(COc2ccc3c(c2)ncn3-c2ccc3cccc(N4CCC(N)CC4)c3n2)COC1 | – | 0.0209 µM (active)
c1ccc2c(CCNc3ccc(Nc4ccncc4)cc3)c[nH]c2c1 | – | 0.372 µM (active)
CCCCN1CCC(CNC(=O)c2c3n(c4ccccc24)CCCO3)CC1 | 72.4% (inactive) | –
C[C@@]12C(=O)OC(=O)[C@@]1(C)C1CCC2O1 | – | 6.62 µM (active)
CCCCCCCCCCCCCCCC(=O)O[C@H]1[C@@H](O)[C@@H](O)[C@@H]([C@H](NC(=O)[C@@H]2C[C@@H](CCC)CN2C)[C@H](C)Cl)O[C@@H]1SC | 89.8% (inactive) | –
O=S(=O)(O)CCSSCCS(=O)(=O)O | 99.1% (inactive) | –
O=C(O)C1(Cc2cccc(Nc3nccs3)n2)CCC(Oc2cccc(Cl)c2F)CC1 (stereo not given) | – | 3.32 µM (active)
C[C@@H]1C(=O)O[C@H]2CC34[C@H]5C[C@@H](C(C)(C)C)C36[C@H](OC(=O)[C@@H]6O)O[C@@]4(C(=O)O5)[C@]21O (stereo not given in full) | 95.3% (inactive) | –
O=C(O)C[C@H](O)C[C@H](O)C=Cc1c(C2CC2)nc2ccccc2c1-c1ccc(F)cc1 | – | 11.8 µM (active)
